KB-V1 MDR tox: KB-V1 MDR subline cytotoxicity | Potency, µM (top dose mostly 46.1 µM), most hits filed as cytotoxic | hit rate 3.4% among 400,000 | KB-V1 MDR cells viability, CellTiter-Glo, 72 h; note: nearly all actives have a fitted effect of over 60% in size
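Following 72 h at 37 degrees C with compound, KB-V1 cell viability was read by CellTiter-Glo luminescence, medium being phenol-red-free DMEM plus 10% FBS; concentration-response parameters came from normalized, curve-fitted qHTS data.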
HT1080-NT tox: kills 2HG-producing HT-1080-NT fibrosarcoma cells; HT-1080-NT fibrosarcoma viability, CellTiter-Glo ATP luminescence, 48 h; Potency, µM (doses to about 46.1 µM), inactives show at the highest dose activity, negative = less viability, most hits filed as cytotoxic; hit rate 1.6% among 360,000; AID 686970;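 note: NT is the 2HG producing partner of a matched IDH1 knockdown line; 0% = DMSO-treated cells and -100% = media-only wells without cells; nearly all actives have a fitted effect of over 55% in size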
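HT-1080-NT fibrosarcoma cells (2HG-overproducing), 750 cells/well in RPMI with 5% FBS, dosed after 2 h and incubated 48 h at 37C. CellTiter-Glo luminescence normalized to DMSO and no-cell wells; concentration-response curves fitted and classed.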
KB-3-1 cytotox: KB-3-1 parental cell cytotoxicity. hit rate 1.4% among 400,000. Potency, µM (titrated, usually from 46.1 µM), actives largely listed as cytotoxic. KB-3-1 viability, CellTiter-Glo ATP luminescence, 72 h. AID 1347075; note: nearly all actives have a fitted effect of over 60% in size
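Cytotoxicity measured as CellTiter-Glo luminescence after 72 h at 37 C. Compound titrations were pinned onto drug-naive KB-3-1 parental adenocarcinoma cells grown in DMEM with 10% FBS, and normalized data fitted to concentration-response curves.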
DT40 TDP1 no CPT: qHTS for Inhibitors of human tyrosyl-DNA phosphodiesterase 1 (TDP1): qHTS in cells in absence of CPT | DT40 Tdp1-/- hTDP1 cells, no CPT, ATP luminescence, 48 h | Potency, µM (titrated, usually from 46.2 µM), inactives show at the highest dose activity change, negative = growth inhibition, actives largely listed as inhibitors | hit rate 15% among 420,000; note: nearly all actives have a fitted effect of over 55% in size
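No-CPT arm: Tdp1-/-;hTDP1 DT40 cells (400/well) plus compounds, incubated ≥48 hr at 37 °C. Readout CellTiter-Glo luminescence.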
TDP1 cell CPT: growth inhibition of DT40 Tdp1-/-;hTDP1 cells with camptothecin (screen for TDP1 inhibitors); chicken DT40 Tdp1-/-;hTDP1 cells + 20 nM CPT, ATP luminescence, 48 h; Potency, µM (doses to about 46.2 µM), without a hit: top-dose activity change, negative = growth inhibition, most hits filed as inhibitors; hit rate 12% among 420,000; note: nearly all actives have a fitted effect of over 55% in size
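Chicken DT40 Tdp1-/- cells stably complemented with human TDP1 were seeded at 400 cells/well in medium containing 20 nM camptothecin, exposed to pin-transferred compounds, and grown at 37 °C for at least 48 hr. Viability was read as ATP luminescence.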
HT1080 IDH1KD tx: HT-1080 IDH1 knockdown cell toxicity (counter line); HT-1080 IDH1 knockdown viability, ATP luminescence, 48 h; Potency, µM (series often up to 46.1 µM), inactives show at the highest dose activity, negative = toxicity, usual class: cytotoxic; hit rate 2% among 360,000; AID 686971;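 note: 0% = DMSO wells and -100% = cell-free medium wells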
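Using the IDH1-knockdown HT-1080 line run in the same batch and compound series as the NT line, viability after 48 h at 37 °C was determined by CellTiter-Glo luminescence and expressed as % activity.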
Numbers without * were called inactive; i = inactive; ? = inconclusive; / = not tested or not shown. This is a sample that favours compounds with a hit; in the whole collection about 19% have one here. Calls come from the whole dose curve; as a rule, active = well fitted curve in the direction sought with a large enough effect; inconclusive = small, poorly fitted or top-dose-only effect, or another doubt; inactive = no such curve, though single readings can be large; an effect the other way counts as inactive or inconclusive. Unless noted, % is set by controls: 0 for no effect and ±100 for the full control effect; potency is the fitted concentration of half-maximal effect.

SMILES	KB-V1 MDR tox	HT1080-NT tox	KB-3-1 cytotox	DT40 TDP1 no CPT	TDP1 cell CPT	HT1080 IDH1KD tx
CCN1CCN(c2ncc3c(n2)CC(c2cc(OC)c(OC)c(OC)c2)CC3=O)CC1 (centres undefined)	i	?	?	3.3µM*	4.6µM*	4.1µM*
CC(C)N(C(=O)Cn1cc(SCC(=O)Nc2ccccc2C(F)(F)F)c2ccccc21)C(C)C	/	/	/	-17%	-6%	/
NNC(=O)c1oc2nc(-c3ccco3)cc(-c3ccco3)c2c1N	i	-16%	i	?	?	-11%
O=S(=O)(c1ccc2c(c1)CCC2)N1CCNCC1	i	-4%	i	-16%	2%	-1%
O=C(Nn1cnnc1)c1csc2ccccc12	i	16%	i	-8%	-1%	2%
O=C(O)c1cc(-c2ccc(C(F)(F)F)cc2)nc2n[nH]c(-c3ccccc3)c12	i	/	i	26%	7%	/
Fc1ccc(NC(=S)Nc2cccc3ccccc23)cc1F	i	-12%	i	16µM*	?	0%
Cc1nn(CC(=O)NC2CC2)c(=O)c2cc3cc(F)ccc3n12	?	/	i	-12%	-1%	/
CCOC(=O)Nc1sc(C(=O)N(CC)CC)c(C)c1C(=O)OCC	i	12%	i	-17%	-11%	5%
C#CCN(C[C@H]1[C@H](OC(=O)NC2CC2)[C@H](OC(=O)NC2CC2)C[C@H]2C(=O)N(c3ccccc3)C(=O)[C@@H]12)S(=O)(=O)c1ccc(C)cc1	i	1%	i	-12%	-14%	5%
O=C(O)C1Oc2ccccc2C1c1ccccc1 (centres undefined)	i	12%	i	-19%	-5%	12%
CCCOc1ccc(C(=O)N2CCCc3ccccc32)cc1	?	-4%	i	-6%	?	-9%
CC1CN(C(=O)Nc2ccc(C(=O)NCCc3ccccc3)cc2)c2ccccc2S1 (centres undefined)	?	/	i	?	?	/
COC1CCC2(C)C(=CCC3C4CC(O)CC4(C)CCC32)C1 (centres undefined)	18µM*	-3%	i	21µM*	21µM*	-2%
O=C(/C=C/c1cn(-c2ccccc2)nc1-c1cccnc1)N1CCCCC1	?	0%	i	18µM*	?	-1%
O=C(c1ccncc1)N1c2ccccc2Sc2ccccc21	i	?	?	9.2µM*	21µM*	-12%
COC(=O)c1ccc(/C=C2/SC(=S)N(CCCC(=O)Nc3ccc(O)cc3)C2=O)cc1	i	-9%	?	13µM*	?	-7%
Cc1ccc(C(=O)NC2CC2)cc1S(=O)(=O)N1CCOCC1	i	2%	i	0%	-2%	9%
CC1=NN(c2nc(C)cc(C)n2)C(=O)C1CCC(C)C (centres undefined)	i	7.9µM*	i	?	?	10µM*
CCc1ccccc1NC(=O)Nc1ccc2c(c1)OCO2	i	10%	i	13%	-11%	19%
Nc1c(C(=O)Nc2ccc(S(=O)(=O)N3CCCC3)cc2)sc2nc3cc4c(cc3cc12)CCC4	?	?	?	6.5µM*	6.5µM*	?
COc1ccc(N2CCN(S(=O)(=O)c3ccc4c(c3)NC(=O)C(C)S4)CC2)cc1 (centres undefined)	i	-13%	?	?	?	?
CC(O)CCCCn1c(=O)c2c(ncn2C)n(C)c1=O (centres undefined)	/	/	/	-10%	3%	/
O=C(COC(=O)c1ccc(Cl)c(S(=O)(=O)N2CCCCCC2)c1)NCc1ccccc1	i	-13%	i	?	23µM*	-12%
CC(=O)Nc1cccc(NC(=O)CSc2ncc(C(=O)Nc3ccc(F)cc3)c(=O)n2C)c1	i	?	i	12µM*	15µM*	?
SMILES	KB-V1 MDR tox	HT1080-NT tox	KB-3-1 cytotox	DT40 TDP1 no CPT	TDP1 cell CPT	HT1080 IDH1KD tx
COc1ccccc1N1CCN(C(=O)c2ccc(C(C)(C)C)cc2)CC1	?	?	?	5.8µM*	4.6µM*	?
CCCCN1CC[C@H]2C=CC[C@@H](C(=O)Nc3ccc(Cl)cc3Cl)[C@H]2C1=O	?	-1%	i	?	16µM*	-6%
COc1ccc(Nc2nc(N)nc(CSC(=S)N3CCN(C)CC3)n2)cc1	i	5%	i	?	-14%	3%
CCCCN(C)c1c(C)nc2ccc(C(=O)N(C)Cc3ccco3)cn12	?	-1%	i	18µM*	?	-8%
COc1ccc(N(C)C(=O)c2ccc3nc(-c4ccccc4)c(-c4ccccc4)nc3c2)cc1	21µM*	-24%	?	18µM*	?	-19%
CC1CCN(C(c2cccs2)c2nnnn2Cc2ccccc2)CC1 (centres undefined)	15µM*	-18%	?	?	?	-24%
COCc1cc(N2CCOCC2)nc(-c2ccccc2)n1	i	-6%	i	?	23µM*	-2%
CCCCOCc1cc(CN2CCN(c3cccc(Cl)c3)CC2)c(O)c2ncccc12	/	/	/	3.3µM*	16µM*	/
Cc1ccc(/C=C2/NC(=O)N(Cc3ccc(Br)cc3)C2=O)o1	i	-9%	i	?	?	2%
CCCNC(=O)C1(C)CCCN(Cc2cc(-c3ccccc3)nn2C)C1 (centres undefined)	?	0%	?	16µM*	?	3%
CCC(C)(C)C1CCc2[nH]nc(C(=O)NCc3ccc(OC)cc3)c2C1 (centres undefined)	i	-2%	i	15µM*	23µM*	-3%
O=C1OC(N2C(=O)CC[C@H]2C(=O)Nc2ccc(Br)cc2F)c2ccccc21 (some centres undefined)	i	0%	i	2%	0%	-1%
COc1ccc(-c2sc3ccc(-c4ccc5c(c4)OCO5)cc3c2-c2ccc(OC)nc2)cc1	i	-1%	i	?	?	-13%
COc1ccc2c(Sc3ccc(C)cc3)c(C(=O)NCc3ccc(F)cc3)[nH]c2c1	i	/	i	?	?	/
O=C1CC(c2cc(F)cc(F)c2)c2cc3c(cc2N1)OCO3 (centres undefined)	i	/	i	16µM*	?	/

Source: PubChem BioAssay (National Center for Advancing Translational Sciences (NCATS))
